Screening data from PubChem.
Many of the other results were omitted from the sample, so hits are more common in it than they were.
IDH1 mut inh = inhibitors of human IDH1 R132H; O75874; IDH1 R132H reductase, diaphorase/resazurin fluorescence, 60 min; inhibition, % at 10 µM; 70,000 compounds, 0.18% hits; in the data active = inhibition above about 34%;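 also: 0% = DMSO and 100% = no enzyme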
The depositor's hits bear a star.

SMILES	IDH1 mut inh
O=C(CCCCCCC(=O)Nc1ccccc1O)N/N=C/c1cc(O)ccc1Br	0
Cc1cccc(-c2nnc(SCC(=O)Nc3cc(C(F)(F)F)cc(C(F)(F)F)c3)n2C)c1	-1
O=C(OCC1OC(Oc2ccc(O)cc2COC(=O)C2(O)C(O)CCC(=O)C2O)C(O)C(O)C1O)c1ccccc1 (centres undefined)	36*
COc1ccc(OC)c(S(=O)(=O)N(C)CC(=O)Nc2ccccc2F)c1	0
O=C(O[C@H]1[C@H](Oc2ccccc2COC(=O)C2(O)C=CCCC2=O)O[C@H](CO)[C@@H](O)[C@@H]1O)c1ccccc1 (some centres undefined)	0
O=C(CCCCCC(=O)N/N=C/c1cc(O)ccc1O)NO	69*
O=C(CCCCCC(=O)Nc1ccccc1O)N/N=C\c1cc(O)ccc1O	50*
O=C(CCCCCC(=O)N/N=C/c1ccc(O)cc1O)NO	0
